Reference: ChEMBL document CHEMBL2218924, “A broad activity screen in support of a chemogenomic map for kinase signalling research and drug discovery” (Biochem J, 2013)

What was measured:
[1] = molecular target: Mast/stem cell growth factor receptor Kit (Homo sapiens) (UniProt P10721); details: at 1 µM
[2] = molecular target: Mast/stem cell growth factor receptor Kit (Homo sapiens) (UniProt P10721); details: at 10 µM
[3] = molecular target: Proto-oncogene tyrosine-protein kinase Src (Homo sapiens) (UniProt P12931); details: at 1 µM
Target sequence in this assay (P12931 2-536 limits assumed): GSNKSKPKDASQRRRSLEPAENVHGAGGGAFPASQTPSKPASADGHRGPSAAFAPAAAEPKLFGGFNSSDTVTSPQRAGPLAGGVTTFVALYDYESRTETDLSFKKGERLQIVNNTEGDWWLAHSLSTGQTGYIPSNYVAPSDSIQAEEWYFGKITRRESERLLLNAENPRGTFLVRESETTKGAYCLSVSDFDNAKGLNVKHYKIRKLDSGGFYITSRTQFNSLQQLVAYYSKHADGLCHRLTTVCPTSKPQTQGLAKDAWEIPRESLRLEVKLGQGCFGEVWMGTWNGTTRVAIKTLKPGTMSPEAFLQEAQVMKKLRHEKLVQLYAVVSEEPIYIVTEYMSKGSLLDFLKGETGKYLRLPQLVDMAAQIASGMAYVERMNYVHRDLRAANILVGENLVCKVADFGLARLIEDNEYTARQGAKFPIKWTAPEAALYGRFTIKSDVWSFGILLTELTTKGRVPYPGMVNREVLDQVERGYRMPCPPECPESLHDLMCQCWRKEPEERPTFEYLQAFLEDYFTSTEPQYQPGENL

[4] = molecular target: Proto-oncogene tyrosine-protein kinase Src (Homo sapiens) (UniProt P12931); details: at 10 µM
[5] = molecular target: Serine/threonine-protein kinase mTOR (Homo sapiens) (UniProt P42345); details: at 1 µM
[6] = molecular target: Serine/threonine-protein kinase mTOR (Homo sapiens) (UniProt P42345); details: at 10 µM
[7] = molecular target: Serine/threonine-protein kinase mTOR (Homo sapiens) (UniProt P42345); details: at 1 µM; remark: listed apart in the source
[8] = molecular target: Serine/threonine-protein kinase mTOR (Homo sapiens) (UniProt P42345); details: at 10 µM; remark: listed apart in the source
[9] = molecular target: Ribosomal protein S6 kinase beta-1 (Homo sapiens) (UniProt P23443); details: at 1 µM
[10] = molecular target: Ribosomal protein S6 kinase beta-1 (Homo sapiens) (UniProt P23443); details: at 10 µM
[11] = molecular target: Serine/threonine-protein kinase Nek6 (Homo sapiens) (UniProt Q9HC98); details: at 1 µM
[12] = molecular target: Serine/threonine-protein kinase Nek6 (Homo sapiens) (UniProt Q9HC98); details: at 10 µM
[13] = molecular target: Serine/threonine-protein kinase Nek7 (Homo sapiens) (UniProt Q8TDX7); details: at 1 µM
[14] = molecular target: Serine/threonine-protein kinase Nek7 (Homo sapiens) (UniProt Q8TDX7); details: at 10 µM
[15] = molecular target: T1, Serine/threonine-protein kinase NLK (Homo sapiens) (UniProt Q9UBE8); details: at 1 µM
T1 sequence (whole entry): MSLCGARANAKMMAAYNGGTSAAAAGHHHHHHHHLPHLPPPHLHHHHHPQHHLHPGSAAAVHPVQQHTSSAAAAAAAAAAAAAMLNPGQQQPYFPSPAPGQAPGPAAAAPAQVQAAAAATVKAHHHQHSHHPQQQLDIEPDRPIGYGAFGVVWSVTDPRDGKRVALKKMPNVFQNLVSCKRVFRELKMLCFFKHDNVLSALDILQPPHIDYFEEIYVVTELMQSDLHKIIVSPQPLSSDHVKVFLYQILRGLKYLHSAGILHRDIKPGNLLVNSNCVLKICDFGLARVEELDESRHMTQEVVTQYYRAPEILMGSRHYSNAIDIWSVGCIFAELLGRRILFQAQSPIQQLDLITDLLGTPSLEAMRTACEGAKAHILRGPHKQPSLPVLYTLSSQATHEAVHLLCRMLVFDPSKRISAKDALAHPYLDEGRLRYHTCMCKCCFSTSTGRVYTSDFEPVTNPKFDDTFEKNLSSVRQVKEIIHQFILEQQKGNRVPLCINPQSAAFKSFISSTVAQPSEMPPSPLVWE

[16] = molecular target: T1, Serine/threonine-protein kinase NLK (Homo sapiens); details: at 10 µM
[17] = molecular target: Serine/threonine-protein kinase PAK 2 (Homo sapiens) (UniProt Q13177); details: at 1 µM
[18] = molecular target: Serine/threonine-protein kinase PAK 2 (Homo sapiens) (UniProt Q13177); details: at 10 µM
[19] = molecular target: T2, Eukaryotic elongation factor 2 kinase (Homo sapiens) (UniProt O00418); details: at 1 µM
T2 sequence (whole entry): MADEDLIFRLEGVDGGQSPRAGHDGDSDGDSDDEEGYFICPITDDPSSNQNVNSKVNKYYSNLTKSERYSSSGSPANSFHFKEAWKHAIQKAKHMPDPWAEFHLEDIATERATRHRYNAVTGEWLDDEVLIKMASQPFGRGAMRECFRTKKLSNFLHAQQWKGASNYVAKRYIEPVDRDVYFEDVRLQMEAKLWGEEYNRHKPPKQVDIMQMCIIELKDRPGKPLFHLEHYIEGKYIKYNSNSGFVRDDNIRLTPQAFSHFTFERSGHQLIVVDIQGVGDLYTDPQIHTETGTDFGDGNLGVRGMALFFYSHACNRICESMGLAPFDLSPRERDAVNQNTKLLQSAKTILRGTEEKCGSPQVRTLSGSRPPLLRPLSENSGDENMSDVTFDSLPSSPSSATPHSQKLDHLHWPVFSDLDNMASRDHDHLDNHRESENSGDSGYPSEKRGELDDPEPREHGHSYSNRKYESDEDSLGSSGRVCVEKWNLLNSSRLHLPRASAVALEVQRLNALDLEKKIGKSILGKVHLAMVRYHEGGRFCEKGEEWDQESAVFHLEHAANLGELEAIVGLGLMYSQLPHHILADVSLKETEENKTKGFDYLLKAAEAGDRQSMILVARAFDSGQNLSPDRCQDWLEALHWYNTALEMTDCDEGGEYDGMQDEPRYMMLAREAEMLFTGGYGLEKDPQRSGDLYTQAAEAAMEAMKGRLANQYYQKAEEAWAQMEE

[20] = molecular target: T2, Eukaryotic elongation factor 2 kinase (Homo sapiens); details: at 10 µM

Sequence of Mast/stem cell growth factor receptor Kit (Homo sapiens) (P10721 whole entry): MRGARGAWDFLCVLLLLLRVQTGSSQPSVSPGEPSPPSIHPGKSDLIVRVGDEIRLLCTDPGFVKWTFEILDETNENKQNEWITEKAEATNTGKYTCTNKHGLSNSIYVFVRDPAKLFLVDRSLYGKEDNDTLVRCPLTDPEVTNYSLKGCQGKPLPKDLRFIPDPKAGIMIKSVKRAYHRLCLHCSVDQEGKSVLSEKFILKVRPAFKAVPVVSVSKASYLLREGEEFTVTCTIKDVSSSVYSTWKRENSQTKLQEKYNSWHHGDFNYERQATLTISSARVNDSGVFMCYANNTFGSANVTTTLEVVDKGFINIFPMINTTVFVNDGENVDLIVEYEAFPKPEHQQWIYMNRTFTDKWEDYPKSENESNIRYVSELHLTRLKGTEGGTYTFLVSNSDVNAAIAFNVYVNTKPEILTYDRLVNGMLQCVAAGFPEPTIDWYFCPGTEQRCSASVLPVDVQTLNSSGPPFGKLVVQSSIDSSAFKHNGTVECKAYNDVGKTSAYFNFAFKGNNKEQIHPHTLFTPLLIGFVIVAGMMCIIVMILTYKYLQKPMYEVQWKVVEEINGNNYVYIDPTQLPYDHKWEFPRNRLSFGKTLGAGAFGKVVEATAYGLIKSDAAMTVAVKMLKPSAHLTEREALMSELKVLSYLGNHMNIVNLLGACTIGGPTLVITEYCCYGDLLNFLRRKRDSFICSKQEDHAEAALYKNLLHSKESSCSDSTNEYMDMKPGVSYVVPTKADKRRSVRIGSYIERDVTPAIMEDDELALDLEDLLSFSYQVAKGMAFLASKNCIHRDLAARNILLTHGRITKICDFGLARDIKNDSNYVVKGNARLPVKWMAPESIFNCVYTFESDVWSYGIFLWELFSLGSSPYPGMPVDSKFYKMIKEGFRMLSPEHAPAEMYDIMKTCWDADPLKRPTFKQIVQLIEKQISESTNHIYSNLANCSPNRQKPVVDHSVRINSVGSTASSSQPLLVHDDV
Sequence of Serine/threonine-protein kinase Nek6 (Homo sapiens) (Q9HC98 whole entry): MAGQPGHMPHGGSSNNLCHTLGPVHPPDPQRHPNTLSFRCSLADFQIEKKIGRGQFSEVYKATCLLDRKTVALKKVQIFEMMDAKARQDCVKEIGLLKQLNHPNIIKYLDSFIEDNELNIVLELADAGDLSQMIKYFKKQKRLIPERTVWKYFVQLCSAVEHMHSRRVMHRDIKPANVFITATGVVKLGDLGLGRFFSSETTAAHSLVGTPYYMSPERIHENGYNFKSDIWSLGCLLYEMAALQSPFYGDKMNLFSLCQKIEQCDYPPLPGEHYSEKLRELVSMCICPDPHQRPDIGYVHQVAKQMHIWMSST
Sequence of Ribosomal protein S6 kinase beta-1 (Homo sapiens) (P23443 whole entry, looked up): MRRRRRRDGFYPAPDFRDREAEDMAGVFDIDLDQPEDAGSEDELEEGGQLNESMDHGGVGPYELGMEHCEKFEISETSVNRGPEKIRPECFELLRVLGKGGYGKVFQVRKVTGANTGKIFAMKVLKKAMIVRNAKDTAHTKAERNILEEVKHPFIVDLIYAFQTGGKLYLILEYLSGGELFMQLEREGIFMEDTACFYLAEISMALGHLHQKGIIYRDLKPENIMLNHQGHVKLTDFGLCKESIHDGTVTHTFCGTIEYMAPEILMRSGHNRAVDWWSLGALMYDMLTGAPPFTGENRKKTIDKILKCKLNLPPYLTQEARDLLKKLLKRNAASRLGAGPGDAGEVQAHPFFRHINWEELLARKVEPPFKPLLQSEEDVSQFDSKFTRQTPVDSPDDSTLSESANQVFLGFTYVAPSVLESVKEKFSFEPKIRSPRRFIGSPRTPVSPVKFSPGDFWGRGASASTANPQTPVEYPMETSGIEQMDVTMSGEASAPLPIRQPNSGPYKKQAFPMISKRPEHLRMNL
Sequence of Serine/threonine-protein kinase Nek7 (Homo sapiens) (Q8TDX7 whole entry, looked up): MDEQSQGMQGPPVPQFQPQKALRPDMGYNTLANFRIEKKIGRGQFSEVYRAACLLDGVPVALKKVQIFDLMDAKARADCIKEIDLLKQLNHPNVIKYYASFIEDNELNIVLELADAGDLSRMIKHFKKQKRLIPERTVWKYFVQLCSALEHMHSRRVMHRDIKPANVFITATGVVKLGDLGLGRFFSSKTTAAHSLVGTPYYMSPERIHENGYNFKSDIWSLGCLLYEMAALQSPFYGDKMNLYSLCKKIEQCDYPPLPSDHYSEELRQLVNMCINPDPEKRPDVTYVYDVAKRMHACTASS
Sequence of Serine/threonine-protein kinase PAK 2 (Homo sapiens) (Q13177 whole entry): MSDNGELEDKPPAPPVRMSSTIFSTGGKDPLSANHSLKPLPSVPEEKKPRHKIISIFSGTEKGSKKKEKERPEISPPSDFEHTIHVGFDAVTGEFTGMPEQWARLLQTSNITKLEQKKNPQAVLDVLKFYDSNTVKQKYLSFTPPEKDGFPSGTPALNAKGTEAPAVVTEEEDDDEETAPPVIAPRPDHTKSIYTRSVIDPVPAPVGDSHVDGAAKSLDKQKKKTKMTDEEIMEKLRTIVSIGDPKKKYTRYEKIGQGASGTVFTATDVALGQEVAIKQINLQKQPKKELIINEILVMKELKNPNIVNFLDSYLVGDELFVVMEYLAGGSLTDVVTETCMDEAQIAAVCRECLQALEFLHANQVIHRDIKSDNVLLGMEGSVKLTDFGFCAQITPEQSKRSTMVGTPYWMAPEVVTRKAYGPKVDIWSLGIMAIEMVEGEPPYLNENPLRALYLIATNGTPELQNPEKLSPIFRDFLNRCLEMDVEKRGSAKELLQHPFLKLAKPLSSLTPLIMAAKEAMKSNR

Structure (SMILES)	residual activity [1]	residual activity [2]	residual activity [3]	residual activity [4]	residual activity [5]	residual activity [6]	residual activity [7]	residual activity [8]	residual activity [9]	residual activity [10]	residual activity [11]	residual activity [12]	residual activity [13]	residual activity [14]	residual activity [15]	residual activity [16]	residual activity [17]	residual activity [18]	residual activity [19]	residual activity [20]
O=C1NC(=O)c2c1c1c3ccccc3[nH]c1n1cncc21	11%	10%	100%	64%	75%	71%	86%	76%	68%	28%	98% (inactive)	90%	100% (inactive)	86% (inactive)	89%	72%	98%	89%	–	–
Cn1c2ccccc2c2c3c(c4c5ccccc5n(CCC#N)c4c21)CNC3=O	113%	82%	69%	79%	115%	112%	72%	99%	1%	4%	93% (inactive)	113%	95% (inactive)	80% (inactive)	50%	41%	101%	–	100% (inactive)	116%
CCOC(=O)c1c(C)[nH]c(/C=C2\C(=O)Nc3ccccc32)c1C	38%	53%	–	–	98%	99%	–	–	–	–	–	–	–	–	–	–	–	–	–	–
CC(C)[C@H](CO)Nc1nc(Nc2cc(N)cc(Cl)c2)c2ncn(C(C)C)c2n1	99%	89%	28%	2%	98%	83%	–	72%	86%	39%	–	–	–	–	–	–	–	–	–	–
CN(C)S(=O)(=O)c1ccc2c(c1)/C(=C/c1cc3c([nH]1)CCCC3)C(=O)N2	29%	28%	31%	35%	–	–	–	–	–	–	115% (inactive)	114%	111% (inactive)	–	91%	93%	–	–	–	–
O=C(c1ccccc1)c1ccc(N2CCOCC2)cc1O	111%	96%	87%	93%	88%	94%	96%	54%	77%	53%	92% (inactive)	–	116% (inactive)	–	–	63%	–	–	–	–
Nc1ncnc2[nH]nc(Nc3ccc(F)cc3)c12	106%	106%	100%	54%	98%	90%	91%	95%	91%	61%	118% (inactive)	106%	100% (inactive)	96% (inactive)	93%	55%	106%	109%	–	–
Nc1nc(Nc2ccc(S(N)(=O)=O)cc2)nn1C(=O)c1c(F)cccc1F	100%	63%	–	–	115%	–	–	–	–	–	105% (inactive)	115%	111% (inactive)	105% (inactive)	75%	34%	118%	–	–	–
COc1ccc2c(c1)c(C1=C(c3c[nH]c4ccccc34)C(=O)NC1=O)cn2CCCN(C)C	109%	81%	–	–	113%	111%	113%	100%	22%	2%	–	107%	–	–	–	–	–	–	–	–
CCCCc1c(-c2ccc(O)cc2)[nH]c2nccnc12	98%	77%	61%	22%	–	–	–	96%	88%	54%	–	–	–	–	88%	59%	–	–	–	–
COc1ccc(-c2cnc3c(-c4ccsc4)cnn3c2)cc1	100%	85%	77%	–	–	–	–	90%	72%	66%	–	–	–	–	–	–	–	–	–	–
COc1cc2c(cc1OC)-c1n[nH]c(Nc3cccc(F)c3)c1C2	0%	0%	44%	7%	110%	108%	–	107%	63%	79%	–	–	–	113% (inactive)	54%	17%	–	–	–	–
NC(=O)Nc1sc(-c2ccc(F)cc2)cc1C(N)=O	56%	4%	54%	10%	114%	92%	–	–	78%	39%	104% (inactive)	106%	102% (inactive)	103% (inactive)	89%	61%	93%	71%	–	–
Cn1sc(=O)n(Cc2ccccc2)c1=O	100%	85%	–	92%	–	–	–	–	67%	57%	–	–	–	–	82%	92%	97%	91%	–	–
NCCNc1ncc(C(N)=O)c(Nc2cccc(C(F)(F)F)c2)n1	112%	105%	70%	43%	104%	–	117%	–	–	–	–	111%	–	–	106%	81%	–	–	–	–
COc1cc2nccc(Oc3ccc(NC(=O)Nc4cc(C)on4)c(Cl)c3)c2cc1OC	3%	0%	–	–	–	–	–	–	76%	53%	–	–	98% (inactive)	103% (inactive)	77%	42%	–	–	–	–
c1ccc(-c2cnc(Nc3ccc(OCCN4CCCC4)cc3)s2)cc1	1%	1%	70%	29%	100%	106%	–	–	61%	52%	–	–	–	–	112%	56%	–	–	–	–
COc1cc2nccc(Oc3ccc(NC(=S)NC(=O)c4ccccc4C)cc3)c2cc1OC	28%	3%	32%	7%	–	–	–	–	66%	61%	95% (inactive)	–	98% (inactive)	91% (inactive)	81%	60%	98%	87%	–	–
CC(C)(C)n1nc(Cc2cccc3ccccc23)c2c(N)ncnc21	113%	77%	63%	24%	98%	97%	120%	87%	118%	96%	94% (inactive)	116%	90% (inactive)	–	44%	15%	98%	49%	–	–
CCCC(=O)Oc1ccc2[nH]c(C(=O)c3cc4ccccc4[nH]3)cc2c1	107%	89%	81%	94%	100%	95%	99%	79%	104%	91%	89% (inactive)	–	91% (inactive)	93% (inactive)	90%	108%	102%	86%	–	–
COc1cc2ncnc(Nc3cccc(Cl)c3)c2cc1OC	103%	107%	58%	29%	–	–	–	–	82%	59%	109% (inactive)	117%	102% (inactive)	115% (inactive)	–	–	126%	111%	–	–
O=C1C(Cl)=C(N2C(=O)CCC2=O)C(=O)c2ccccc21	101%	98%	124%	89%	–	–	–	78%	–	67%	–	–	–	96% (inactive)	95%	88%	101%	98%	–	–
O=C(Nc1ccc(Cl)cc1)c1ccccc1NCc1ccncc1	17%	-1%	78%	–	–	–	–	69%	135%	–	–	–	–	120% (inactive)	–	–	–	–	–	–
Oc1cccc(-c2nc(N3CCOCC3)c3oc4ncccc4c3n2)c1	118%	100%	91%	94%	49%	35%	-12%	7%	68%	84%	–	–	100% (inactive)	96% (inactive)	–	–	–	–	–	–
O=c1cc(N2CCNCC2)oc2c(-c3ccccc3)cccc12	97%	95%	94%	99%	90%	99%	76%	90%	69%	65%	80% (inactive)	–	104% (inactive)	95% (inactive)	99%	77%	98%	80%	–	–
